Over roughly 16,000 sequences, “rpm ratio (pull-down/input)” has its median near 0.5; the highest 2% begin near 5.5. The entries come from a sample that favours the highest values as a whole.
Each sequence was assayed against T1, MBP-FoxP3dN (Mus musculus, UniProt Q99JB6 188-423) (assay: PD-seq (MBP pull-down with sequencing); 20 mM Tris-HCl pH 7.5, 100 mM NaCl, 1.5 mM MgCl2, 0.4 uM protein, 0.1 uM dsDNA library, 30 min, room temperature, amylose pull-down; high values mean tight binding). Conditions: protein: recombinant; tags: His6-MBP; chain copies: 2; dsDNA, one strand shown.
T1 sequence: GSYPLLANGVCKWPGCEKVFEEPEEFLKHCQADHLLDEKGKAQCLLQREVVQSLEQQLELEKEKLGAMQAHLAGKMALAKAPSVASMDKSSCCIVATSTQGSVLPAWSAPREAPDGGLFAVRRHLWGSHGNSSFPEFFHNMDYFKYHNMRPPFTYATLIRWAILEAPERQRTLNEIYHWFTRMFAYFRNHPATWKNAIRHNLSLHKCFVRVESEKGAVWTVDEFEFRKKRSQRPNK
Method in brief: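 The N-terminus-lacking fragment of mouse FoxP3 or FoxP1 carried a His6-MBP tag and was expressed in E. coli. At 0.4 µM it was incubated with 0.1 µM Klenow-filled degenerate double-stranded DNA library for 30 min at room temperature in Tris pH 7.5 buffer with NaCl and MgCl2, and complexes were caught on amylose resin, washed three times, released with proteinase K, PCR-barcoded and Illumina-sequenced. Binding is reads-per-million enrichment of pull-down over input with replicates pooled.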
For “GATGATTGTTCTCCCAGCTGATGAATTGTATGTGTCGAGTAAACAAATTTTCCTAATCTTTCTGTTCAAGCGCCATCTAC”, the binding signal was 3.75 RPM ratio (pull-down/input).
With “GATGATTGTTCTCCCAGCTGATGAATTCATTTGCTCGAGTAAACAAATTTTCCTAATCTTTCTGTTCAAGCGCCATCTAC” the binding signal was 2.92 RPM ratio (pull-down/input).
In the case of “GATGATTGTTCTCCCAGCTGATGAATTTATGCGGTCGAGTAAACAAATTTTCCTAATCTTTCTGTTCAAGCGCCATCTAC”, the binding signal is reported as 1.09 RPM ratio (pull-down/input).
With “GATGATTGTTCTCCCAGCTGATGAATTAGATAGCTCGAGTAAACAAATTTTCCTAATCTTTCTGTTCAAGCGCCATCTAC” the binding signal was 0.537 RPM ratio (pull-down/input).
In the case of “GATGATTGTTCTCCCAGCTGATGAATTATTATGTTCGAGTAAACAAATTTTCCTAATCTTTCTGTTCAAGCGCCATCTAC”, the binding signal is reported as 1.3 RPM ratio (pull-down/input).
For “GATGATTGTTCTCCCAGCTGATGAATTCTTTTGGTCGAGTAAACAAATTTTCCTAATCTTTCTGTTCAAGCGCCATCTAC”, the binding signal was 0.31 RPM ratio (pull-down/input).
In the case of “GATGATTGTTCTCCCAGCTGATGAATTATGATAATCGAGTAAACAAATTTTCCTAATCTTTCTGTTCAAGCGCCATCTAC”, the binding signal is reported as 0.653 RPM ratio (pull-down/input).
“GATGATTGTTCTCCCAGCTGATGAATTACAACTCTCGAGTAAACAAATTTTCCTAATCTTTCTGTTCAAGCGCCATCTAC” was tested, and the binding signal was 0.948 RPM ratio (pull-down/input).
In the case of “GATGATTGTTCTCCCAGCTGATGAATTGCGCTCATCGAGTAAACAAATTTTCCTAATCTTTCTGTTCAAGCGCCATCTAC”, the binding signal is reported as 1.24 RPM ratio (pull-down/input).
“GATGATTGTTCTCCCAGCTGATGAATTACTTCTATCGAGTAAACAAATTTTCCTAATCTTTCTGTTCAAGCGCCATCTAC” was tested, and the binding signal was 0.347 RPM ratio (pull-down/input).
In the case of “GATGATTGTTCTCCCAGCTGATGAATTTTATGTCTCGAGTAAACAAATTTTCCTAATCTTTCTGTTCAAGCGCCATCTAC”, the binding signal is reported as 1.12 RPM ratio (pull-down/input).
With “GATGATTGTTCTCCCAGCTGATGAATTTTTAGCATCGAGTAAACAAATTTTCCTAATCTTTCTGTTCAAGCGCCATCTAC” the binding signal was 0.918 RPM ratio (pull-down/input).
With “GATGATTGTTCTCCCAGCTGATGAATTTAGCCATTCGAGTAAACAAATTTTCCTAATCTTTCTGTTCAAGCGCCATCTAC” the binding signal was 4.73 RPM ratio (pull-down/input).
For “GATGATTGTTCTCCCAGCTGATGAATTGTTTACGTCGAGTAAACAAATTTTCCTAATCTTTCTGTTCAAGCGCCATCTAC”, the binding signal was 7.65 RPM ratio (pull-down/input).
For “GATGATTGTTCTCCCAGCTGATGAATTGTAGCCATCGAGTAAACAAATTTTCCTAATCTTTCTGTTCAAGCGCCATCTAC”, the binding signal was 1.99 RPM ratio (pull-down/input).
With “GATGATTGTTCTCCCAGCTGATGAATTCCCATTGTCGAGTAAACAAATTTTCCTAATCTTTCTGTTCAAGCGCCATCTAC” the binding signal was 0.454 RPM ratio (pull-down/input).
For “GATGATTGTTCTCCCAGCTGATGAATTATGTTTTTCGAGTAAACAAATTTTCCTAATCTTTCTGTTCAAGCGCCATCTAC”, the binding signal was 6.33 RPM ratio (pull-down/input).
With “GATGATTGTTCTCCCAGCTGATGAATTCGTTTTTTCGAGTAAACAAATTTTCCTAATCTTTCTGTTCAAGCGCCATCTAC” the binding signal was 2.58 RPM ratio (pull-down/input).
In the case of “GATGATTGTTCTCCCAGCTGATGAATTATCTGTATCGAGTAAACAAATTTTCCTAATCTTTCTGTTCAAGCGCCATCTAC”, the binding signal is reported as 0.545 RPM ratio (pull-down/input).
In the case of “GATGATTGTTCTCCCAGCTGATGAATTGTGATGTTCGAGTAAACAAATTTTCCTAATCTTTCTGTTCAAGCGCCATCTAC”, the binding signal is reported as 4.21 RPM ratio (pull-down/input).
With “GATGATTGTTCTCCCAGCTGATGAATTGAATAGCTCGAGTAAACAAATTTTCCTAATCTTTCTGTTCAAGCGCCATCTAC” the binding signal was 0.346 RPM ratio (pull-down/input).
With “GATGATTGTTCTCCCAGCTGATGAATTTGTTGATTCGAGTAAACAAATTTTCCTAATCTTTCTGTTCAAGCGCCATCTAC” the binding signal was 7.3 RPM ratio (pull-down/input).
With “GATGATTGTTCTCCCAGCTGATGAATTTAGCATTTCGAGTAAACAAATTTTCCTAATCTTTCTGTTCAAGCGCCATCTAC” the binding signal was 6.35 RPM ratio (pull-down/input).
In the case of “GATGATTGTTCTCCCAGCTGATGAATTGTTAACTTCGAGTAAACAAATTTTCCTAATCTTTCTGTTCAAGCGCCATCTAC”, the binding signal is reported as 0.587 RPM ratio (pull-down/input).
For “GATGATTGTTCTCCCAGCTGATGAATTCTTGAATTCGAGTAAACAAATTTTCCTAATCTTTCTGTTCAAGCGCCATCTAC”, the binding signal was 0.493 RPM ratio (pull-down/input).

— publication PMC12820563, “FoxP3 forms a head-to-head dimer in vivo and stabilizes its multimerization on adjacent microsatellites”
